Data published in PubChem BioAssay (NCATS).
Inconclusive results are not listed. The source made the active and inactive calls. Unless noted, calls come from the whole dose curve; as a rule, active = well fitted curve in the direction sought with a large enough effect; inconclusive = small, poorly fitted or top-dose-only effect, or another doubt; inactive = no such curve, though single readings can be large; an effect the other way counts as inactive or inconclusive.

Key:
[1] = Vero cells viability qHTS for Zika virus inhibitors (AID 1347167); note: % is set by controls: 0 for no effect and ±100 for the full control effect
Method in brief: (§1)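 Counter-screen for cytotoxicity of hits from NS2B-NS3 protease qHTS. Overnight-attached cells (2.5 x 10^5 cells/mL, DMEM/4% FBS) were dosed in titration, incubated 24 to 48 hours, then assayed by CellTiter Glo.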

[2] = HepG2 cells viability qHTS for Zika virus inhibitors (AID 1347168); note: potency is the fitted concentration of half-maximal effect
Method in brief: as §1

[3] = Tertiary RLuc qRT-PCR qHTS assay for Zika virus inhibitors (AID 1347169); note: nearly all actives have a fitted effect of over 55% in size; note: potency is the fitted concentration of half-maximal effect
Method in brief: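 Orthogonal cell-based infection assay using recombinant ZIKV-RLuc (Cambodian) in Vero cells; compound added prior to virus at MOI 1-2. Incubation lasts 48-72 hrs at 37 degrees C before live-cell Renilla substrate is added and luminescence measured.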

[4] = qHTS to identify inhibitors of the type 1 interferon - major histocompatibility complex class I in skeletal muscle: primary screen against the NCATS Pharmaceutical Collection (AID 1347407);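 note: luminescence of HiBiT knocked into endogenous HLA-B as interferon-induced MHC class I level; % is set by controls: 0 for no effect and ±100 for the full control effect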
Method in brief: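 Cells were seeded with 4 ng/ml IFN-beta, incubated 1 h, then dosed with compounds over eight 1:5 steps up to 46 uM final. After 24 h at 37 C, HiBiT lytic reagent was added and luminescence read after 10 min lysis in the dark.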

[5] = molecular target: Protein phosphatase 1D (Homo sapiens) (UniProt O15297); experiment: RapidFire Mass Spectrometry qHTS Assay for Modulators of WT P53-Induced Phosphatase 1 (WIP1) (AID 1347424);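 note: amount of dephosphorylated VEPPL-S-QETFS peptide product formed by WIP1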; note: potency is the fitted concentration of half-maximal effect;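 for activity change, negative = inhibition: series mostly up to about 63 µM; plate controls were DMSO wells for no effect and GSK830371 inhibitor control at 10 µM for full effect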
Chain of Protein phosphatase 1D (Homo sapiens) (O15297 whole entry, looked up): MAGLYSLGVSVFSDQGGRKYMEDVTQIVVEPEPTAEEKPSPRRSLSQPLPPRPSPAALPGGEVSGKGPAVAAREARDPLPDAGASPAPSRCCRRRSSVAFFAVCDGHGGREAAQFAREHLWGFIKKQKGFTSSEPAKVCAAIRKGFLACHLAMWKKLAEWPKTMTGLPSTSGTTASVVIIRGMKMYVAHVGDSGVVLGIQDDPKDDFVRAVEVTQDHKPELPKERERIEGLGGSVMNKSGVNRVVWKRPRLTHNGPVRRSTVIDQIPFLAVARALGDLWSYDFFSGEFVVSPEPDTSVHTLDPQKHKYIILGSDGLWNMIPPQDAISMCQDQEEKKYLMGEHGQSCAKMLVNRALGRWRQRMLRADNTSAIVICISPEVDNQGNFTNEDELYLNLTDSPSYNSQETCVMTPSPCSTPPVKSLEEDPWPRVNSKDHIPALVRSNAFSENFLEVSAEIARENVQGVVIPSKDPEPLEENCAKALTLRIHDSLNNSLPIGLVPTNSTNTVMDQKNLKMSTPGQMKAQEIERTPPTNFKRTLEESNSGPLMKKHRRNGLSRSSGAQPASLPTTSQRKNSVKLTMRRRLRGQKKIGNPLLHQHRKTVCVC
Method in brief: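 WIP1 (10 nM final) was preincubated 1 h at room temperature with compounds in Tris-HCl pH 7.5, 30 mM MgCl2, TCEP, EGTA, BSA; 2 uM VEPPL-pS-QETFS phosphopeptide was added for 5 min, quenched with formic acid, and dephosphorylated product quantified by RapidFire MS.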

[6] = Primary qHTS for inhibitors of La Crosse Virus (LACV) - induced cell death in SH-SY5Y cells (AID 1508616);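 note: top concentration of the series differs between compounds; 0% = infected DMSO wells and 100% = uninfected DMSO wells; higher means more rescue of cells from virus-induced death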
Method in brief: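 Readout was luminescence from ATPLite 1step added after a 6-day LACV infection (0.01 MOI) of SH-SY5Y cells that had received pin-transferred compound 24 hr after seeding.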

[7] = molecular target: Calcium and integrin-binding protein 1 (Homo sapiens) (UniProt Q99828); experiment: Primary qHTS for Identification of Calcium Integrin Binding Protein 1 (CIB1) Competitor (AID 1508620);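 note: GST tagged CIB1 binding a fluorescein labelled alphaIIb integrin peptide tracer; top concentration of the series differs between compounds; % is set by controls: 0 for no effect and ±100 for the full control effect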
Chain of Calcium and integrin-binding protein 1 (Homo sapiens) (Q99828 whole entry, looked up): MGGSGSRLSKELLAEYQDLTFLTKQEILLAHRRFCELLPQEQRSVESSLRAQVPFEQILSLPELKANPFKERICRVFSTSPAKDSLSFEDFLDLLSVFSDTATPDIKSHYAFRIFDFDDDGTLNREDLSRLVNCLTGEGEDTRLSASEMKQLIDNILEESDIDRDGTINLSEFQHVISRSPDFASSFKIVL
Method in brief: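 Fluorescence polarization competition: CIB1-GST (1 uM final) preincubated with compound 15 min at room temperature, then FITC-labeled alphaIIb peptide (100 nM final) added for another 15 min. Polarization read at Ex 480/Em 540.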

[8] = Primary qHTS for small molecule stabilizers of the endoplasmic reticulum resident proteome: Secreted ER Calcium Modulated Protein (SERCaMP) assay (AID 1508630); note: % is set by controls: 0 for no effect and ±100 for the full control effect
Method in brief: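 GLuc-SERCaMP-expressing SH-SY5Y cells, pretreated 16 h with compound, are challenged with thapsigargin to empty ER calcium stores; after 4 h, coelenterazine is added directly to the medium and luminescence is imaged.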

[9] = molecular target: Protein phosphatase 1D (Homo sapiens) (UniProt O15297); experiment: Rhodamine-PBP qHTS Assay for Modulators of WT P53-Induced Phosphatase 1 (WIP1) (AID 1347425); note: % of control where 0% means no effect
Method in brief: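 WIP1 (5 nM final) was preincubated with compound for 1 hour at room temperature. It then dephosphorylated 10 uM VEPPL-pS-QETFS peptide in Tris-HCl pH 7.5 with 30 mM MgCl2. Released Pi was detected by 10 uM Rh-PBP fluorescence (ex 525/em 598 nm) read at 1-min intervals for 11 min, as delta f1 - f0.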

[10] = qHTS to identify inhibitors of the type 1 interferon - major histocompatibility complex class I in skeletal muscle: primary screen against the NCATS Mechanism Interrogation Plate v5.0 (MIPE) Libary (AID 1347411);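 note: plate controls were vehicle for no effect and reference inhibitor for full effect; nearly all actives have a fitted effect of over 65% in size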
Method in brief: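 Cells were genome-edited human myoblasts carrying a HiBit tag on endogenous HLA-B. They were treated with IFN-beta (4.0 ng/ml) and titrated compounds (top 46 uM) for 24 hrs before lytic HiBiT detection.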

[11] = A High-Content qHTS Against Drug Library for the Identification of Small Molecules that Inhibit DYT1 Early Onset Primary Dystonia-Associated Cell Pathology (AID 1645839; calls by dose curve; note: series mostly up to about 46 µM)
Method in brief: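 Readout: %pathology, the punctate EGFP-TorsinA distribution from imaging, as the primary channel and cell count as the toxicity counterscreen. HEK293 Flp-In cells expressing delE TorsinA were induced with tetracycline and treated with compound for 48 h.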

[12] = qHTS to identify inhibitors of the type 1 interferon - major histocompatibility complex class I in skeletal muscle: primary screen against the NCATS LOPAC collection (AID 1347405)
Method in brief: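 Cells: C25cl48 human myoblasts, HiBiT-tagged HLA-B*08:01, stimulated with IFN-beta 4.0 ng/ml. Compounds are titrated 1:4.3 over 7 points from 46 uM final and incubated 24 hrs; endogenous MHC class I is quantified by HiBiT lytic luminescence.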

[13] = qHTS for inhibitors of adenylyl cyclases using a fission yeast platform: a pilot screen against the NCATS LOPAC library (AID 1347410);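 note: plate controls were DMSO vehicle for no effect and DPI positive control for full effect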
Method in brief: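 Growth medium went into the plates first, then compounds were pinned (final up to 57 µM), then CHP2027 yeast were added. Plates were incubated overnight (18 h) at 30C in the dark, and GFP was measured by laser scanning cytometry.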

[14] = Validation qHTS assay for inhibitors of Activation Induced Cytidine Deaminase (AID): UDG Counterscreen signal (AID 1347427); note: 0% is about no effect
Method in brief: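 Counterscreen read of UDG activity (2 U/mL, 4/3x) in the FRET deamination format with AID (1 uM, 4/3x), DJC20/DJC23 substrates (250 nM, 4x), 4 h at room temperature. NaOH stop, fluorescence at 560 ex/665 em.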

[15] = molecular target: Single-stranded DNA cytosine deaminase (Homo sapiens) (UniProt Q9GZX7); experiment: Validation qHTS assay for inhibitors of Activation Induced Cytidine Deaminase (AID): AID signal (AID 1347429); note: % is set by controls: 0 for no effect and ±100 for the full control effect
Chain of Single-stranded DNA cytosine deaminase (Homo sapiens) (Q9GZX7 whole entry, looked up): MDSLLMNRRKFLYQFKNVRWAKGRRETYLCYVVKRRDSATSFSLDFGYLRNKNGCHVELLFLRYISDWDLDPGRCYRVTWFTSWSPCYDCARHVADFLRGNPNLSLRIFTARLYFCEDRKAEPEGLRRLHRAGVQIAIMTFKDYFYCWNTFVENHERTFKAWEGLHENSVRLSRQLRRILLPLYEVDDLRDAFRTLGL
Method in brief: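 In this coupled qHTS, AID deaminates a FRET-labelled ssDNA substrate in the presence of UDG over 4 hr at room temperature. Compounds span up to 114 uM final.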

[16] = molecular target: Calcium and integrin-binding protein 1 (Homo sapiens) (UniProt Q99828); experiment: Validation qHTS for Identification of Calcium Integrin Binding protein 1 (CIB1) Competitor (AID 1508618); note: % is set by controls: 0 for no effect and ±100 for the full control effect
Method in brief: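 Fluorescence polarization with 1 uM CIB1-GST and 100 nM FITC-alphaIIb peptide in HEPES pH 7.4, NaCl, 5 mM CaCl2, Tween20. Compounds at up to 114 uM final, preincubated with protein 15 min; read after 15 min more at RT.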

[17] = molecular target: Calcium and integrin-binding protein 1 (Homo sapiens) (UniProt Q99828); experiment: Confirmatory qHTS for Identification of Calcium Integrin Binding Protein 1 (CIB1) Competitor (AID 1508617); note: % is set by controls: 0 for no effect and ±100 for the full control effect; nearly all actives have a fitted effect of over 65% in size
Method in brief: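 FP competition: CIB1-GST (1 uM final) in 5 mM HEPES pH 7.4, 125 mM NaCl, 5 mM CaCl2, 0.01% Tween20 preincubated 15 min RT with compounds (up to 114 uM), then FITC-alphaIIb peptide (100 nM), 15 min RT; Ex 480/Em 540.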

CCC(CC)(CC(=O)Nc1cccc(/C=C/c2nc(C3CCC3)cs2)c1)C(=O)O
inactive: outcome [1] | Potency [2] | Potency [3] | Potency [4] | Potency [5] | outcome [6] | Potency [7] | Potency [8]

CC(C)=CCOc1ccc(/C=C/C(=O)c2ccc(OCC=C(C)C)cc2OCC(=O)O)cc1
inactive: activity change, negative = inhibition [3] 84.9% [at 5.25 µM] | Potency [4] | Potency [5] | outcome [6] | Potency [8]

Cc1ccc(S(=O)(=O)NC(=O)NC2CCCC2)cc1
inactive: Potency [4] | Potency [5] | outcome [9] | outcome [6] | Potency [7]

CC(=O)O[C@H]1C[C@@H]2CC[C@@H]3[C@H](CC[C@@]4(C)[C@H]3C[C@H]([N+]3(C)CCCCC3)[C@@H]4OC(C)=O)[C@@]2(C)C[C@@H]1N1CCCCC1
inactive: Potency [4] | Potency [10] | Potency [5] | outcome [9] | outcome [6] | Potency [7] | Potency [11]

C#C[C@]1(O)CC[C@H]2[C@@H]3CCc4cc(OC)ccc4[C@H]3CC[C@@]21C
inactive: Potency [4] | Potency [10] | Potency [5] | outcome [9] | outcome [6] | Potency [7] | Potency [8]

C#C[C@]1(O)CC[C@H]2[C@@H]3CCC4=CC(=O)CC[C@@H]4[C@H]3CC[C@@]21CC
inactive: Potency [4] | Potency [10] | Potency [5] | outcome [9] | outcome [6] | Potency [7] | Potency [8] | Potency [11]

CC(=O)O[C@]1(C(C)=O)CC[C@H]2[C@@H]3C=C(C)C4=CC(=O)CC[C@]4(C)[C@H]3CC[C@@]21C
inactive: Potency [4] | Potency [10] | Potency [5] | outcome [9] | outcome [6] | Potency [8]

CO[C@H]1C=CO[C@@]2(C)Oc3c(C)c(O)c4c(O)c(c(/C=N/N5CCN(C)CC5)c(O)c4c3C2=O)NC(=O)/C(C)=C\C=C[C@H](C)[C@H](O)[C@@H](C)[C@@H](O)[C@@H](C)[C@H](OC(C)=O)[C@@H]1C
inactive: Potency [4] | Potency [5] | outcome [9] | outcome [6] | Potency [7]

CC(C)(C)NC[C@H](O)COc1nsnc1N1CCOCC1
inactive: outcome [12] | Potency [4] | outcome [13] | Potency [5] | outcome [9] | outcome [14] | outcome [15] | outcome [6] | outcome [16] | Potency [7] | Potency [8]

O=C(O)P(=O)(O)O
inactive: Potency [4] | Potency [5] | outcome [9] | outcome [6] | Potency [7]

CCOC(=O)[C@H](CCc1ccccc1)N[C@@H](C)C(=O)N1[C@H](C(=O)O)C[C@H]2CCCC[C@@H]21
inactive: outcome [12] | outcome [13] | outcome [14] | outcome [15] | outcome [6] | outcome [16]

CC(=O)Oc1ccc(C)cc1
inactive: Potency [4] | Potency [5] | outcome [9] | outcome [6] | Potency [7]

Nc1nc(Cl)nc2c1ncn2[C@@H]1O[C@H](CO)[C@@H](O)[C@@H]1F
inactive: Potency [4] | Potency [10] | Potency [5] | outcome [9] | outcome [6] | Potency [7] | Potency [8]

COc1ccc(-c2cc(C(F)F)nn2-c2ccc(S(N)(=O)=O)cc2)cc1F
inactive: Potency [4] | Potency [5] | outcome [9] | outcome [6] | Potency [7]

Clc1cccc(C(c2ccc3nc[nH]c3c2)n2ccnc2)c1 (stereo unspecified)
inactive: Potency [4] | Potency [10] | Potency [5] | outcome [9] | outcome [6] | Potency [7] | Potency [8] | Potency [11]

O=C1[C@H](CC[C@H](O)c2ccc(F)cc2)[C@@H](c2ccc(O)cc2)N1c1ccc(F)cc1
inactive: Potency [4] | Potency [10] | Potency [5] | outcome [9] | outcome [6] | Potency [7]

CCO[C@@H]1O[C@H](C(COCc2ccccc2)OCc2ccccc2)[C@H](OCc2ccccc2)[C@H]1O (stereo partly specified)
inactive: Potency [4] | Potency [5] | outcome [9] | outcome [6] | Potency [7]

CCc1nn(CCCN2CCN(c3cccc(Cl)c3)CC2)c(=O)n1CCOc1ccccc1
inactive: Potency [4] | Potency [5] | outcome [9] | outcome [6] | Potency [7]

CCCCCCCCCCCCOCCOCCOCCOCCOCCOCCOCCOCCOCCO
inactive: Potency [4] | Potency [5] | outcome [9] | outcome [6] | Potency [7]

CN1CCc2cccc3c2[C@H]1Cc1ccc(O)c(O)c1-3
inactive: Potency [4] | Potency [5] | outcome [9] | outcome [6] | Potency [17] | Potency [8]

CN=C(N)NCCC[C@H](N)C(=O)O
inactive: outcome [12] | outcome [13] | outcome [14] | outcome [15] | outcome [6] | outcome [16] | Potency [8]

CCc1oc2ccccc2c1C(=O)c1cc(Br)c(O)c(Br)c1
active: Potency [5] 6.31 µM
inactive: outcome [1] | Potency [4] | outcome [6] | Potency [8]

Cc1ccc(-c2ncc(Cl)cc2-c2ccc(S(C)(=O)=O)cc2)cn1
inactive: Potency [4] | Potency [10] | Potency [5] | outcome [9] | outcome [6] | Potency [7] | Potency [8] | Potency [11]

NC(N)=NCc1cccc(I)c1
inactive: outcome [12] | outcome [13] | outcome [14] | outcome [15] | outcome [6] | outcome [16] | Potency [8]

C=C[C@@]1(C)CC(=O)[C@]2(O)[C@@]3(C)[C@@H](O)CCC(C)(C)[C@@H]3[C@H](O)[C@H](OC(C)=O)[C@@]2(C)O1
inactive: Potency [4] | Potency [5] | outcome [9] | outcome [6] | Potency [7]

C=C1c2cccc(O)c2C(O)=C2C(=O)[C@]3(O)C(O)=C(C(N)=O)C(=O)[C@@H](N(C)C)[C@@H]3[C@@H](O)[C@H]12
inactive: outcome [1] | Potency [2] | Potency [3] | outcome [6] | Potency [8] | Potency [11]
active: Potency [5] 28.2 µM

O[C@@H](c1cc(C(F)(F)F)nc2c(C(F)(F)F)cccc12)[C@H]1CCCCN1
inactive: outcome [1] | outcome [9] | outcome [6] | Potency [7] | Potency [8]
active: Potency [2] 20.8 µM | Potency [3] 9.3 µM

CC(O)Cn1cnc2c1c(=O)n(C)c(=O)n2C (stereo unspecified)
inactive: Potency [4] | Potency [5] | outcome [9] | outcome [6] | Potency [7]
